Source: the supplement of paper PMC11732987, “Enantioselective OTUD7B fragment discovery through chemoproteomics screening and high-throughput optimisation” (Communications Chemistry, 2025)

Experiments:
Test in all cases: log2 ratio of Biotin-Ahx-Ub-VS probe labelling (fragment/DMSO); higher = less target engagement (more negative = stronger competition), active = hit call of the paper (q ≤ 0.05, log2 ratio ≤ -1)
Conditions in all cases: compound concentration: 200 uM; treatment time: 3 h
USP34 = USP34 (UniProt Q70CQ2)
USP34, sequence (Q70CQ2 whole entry, the tested form may be a part): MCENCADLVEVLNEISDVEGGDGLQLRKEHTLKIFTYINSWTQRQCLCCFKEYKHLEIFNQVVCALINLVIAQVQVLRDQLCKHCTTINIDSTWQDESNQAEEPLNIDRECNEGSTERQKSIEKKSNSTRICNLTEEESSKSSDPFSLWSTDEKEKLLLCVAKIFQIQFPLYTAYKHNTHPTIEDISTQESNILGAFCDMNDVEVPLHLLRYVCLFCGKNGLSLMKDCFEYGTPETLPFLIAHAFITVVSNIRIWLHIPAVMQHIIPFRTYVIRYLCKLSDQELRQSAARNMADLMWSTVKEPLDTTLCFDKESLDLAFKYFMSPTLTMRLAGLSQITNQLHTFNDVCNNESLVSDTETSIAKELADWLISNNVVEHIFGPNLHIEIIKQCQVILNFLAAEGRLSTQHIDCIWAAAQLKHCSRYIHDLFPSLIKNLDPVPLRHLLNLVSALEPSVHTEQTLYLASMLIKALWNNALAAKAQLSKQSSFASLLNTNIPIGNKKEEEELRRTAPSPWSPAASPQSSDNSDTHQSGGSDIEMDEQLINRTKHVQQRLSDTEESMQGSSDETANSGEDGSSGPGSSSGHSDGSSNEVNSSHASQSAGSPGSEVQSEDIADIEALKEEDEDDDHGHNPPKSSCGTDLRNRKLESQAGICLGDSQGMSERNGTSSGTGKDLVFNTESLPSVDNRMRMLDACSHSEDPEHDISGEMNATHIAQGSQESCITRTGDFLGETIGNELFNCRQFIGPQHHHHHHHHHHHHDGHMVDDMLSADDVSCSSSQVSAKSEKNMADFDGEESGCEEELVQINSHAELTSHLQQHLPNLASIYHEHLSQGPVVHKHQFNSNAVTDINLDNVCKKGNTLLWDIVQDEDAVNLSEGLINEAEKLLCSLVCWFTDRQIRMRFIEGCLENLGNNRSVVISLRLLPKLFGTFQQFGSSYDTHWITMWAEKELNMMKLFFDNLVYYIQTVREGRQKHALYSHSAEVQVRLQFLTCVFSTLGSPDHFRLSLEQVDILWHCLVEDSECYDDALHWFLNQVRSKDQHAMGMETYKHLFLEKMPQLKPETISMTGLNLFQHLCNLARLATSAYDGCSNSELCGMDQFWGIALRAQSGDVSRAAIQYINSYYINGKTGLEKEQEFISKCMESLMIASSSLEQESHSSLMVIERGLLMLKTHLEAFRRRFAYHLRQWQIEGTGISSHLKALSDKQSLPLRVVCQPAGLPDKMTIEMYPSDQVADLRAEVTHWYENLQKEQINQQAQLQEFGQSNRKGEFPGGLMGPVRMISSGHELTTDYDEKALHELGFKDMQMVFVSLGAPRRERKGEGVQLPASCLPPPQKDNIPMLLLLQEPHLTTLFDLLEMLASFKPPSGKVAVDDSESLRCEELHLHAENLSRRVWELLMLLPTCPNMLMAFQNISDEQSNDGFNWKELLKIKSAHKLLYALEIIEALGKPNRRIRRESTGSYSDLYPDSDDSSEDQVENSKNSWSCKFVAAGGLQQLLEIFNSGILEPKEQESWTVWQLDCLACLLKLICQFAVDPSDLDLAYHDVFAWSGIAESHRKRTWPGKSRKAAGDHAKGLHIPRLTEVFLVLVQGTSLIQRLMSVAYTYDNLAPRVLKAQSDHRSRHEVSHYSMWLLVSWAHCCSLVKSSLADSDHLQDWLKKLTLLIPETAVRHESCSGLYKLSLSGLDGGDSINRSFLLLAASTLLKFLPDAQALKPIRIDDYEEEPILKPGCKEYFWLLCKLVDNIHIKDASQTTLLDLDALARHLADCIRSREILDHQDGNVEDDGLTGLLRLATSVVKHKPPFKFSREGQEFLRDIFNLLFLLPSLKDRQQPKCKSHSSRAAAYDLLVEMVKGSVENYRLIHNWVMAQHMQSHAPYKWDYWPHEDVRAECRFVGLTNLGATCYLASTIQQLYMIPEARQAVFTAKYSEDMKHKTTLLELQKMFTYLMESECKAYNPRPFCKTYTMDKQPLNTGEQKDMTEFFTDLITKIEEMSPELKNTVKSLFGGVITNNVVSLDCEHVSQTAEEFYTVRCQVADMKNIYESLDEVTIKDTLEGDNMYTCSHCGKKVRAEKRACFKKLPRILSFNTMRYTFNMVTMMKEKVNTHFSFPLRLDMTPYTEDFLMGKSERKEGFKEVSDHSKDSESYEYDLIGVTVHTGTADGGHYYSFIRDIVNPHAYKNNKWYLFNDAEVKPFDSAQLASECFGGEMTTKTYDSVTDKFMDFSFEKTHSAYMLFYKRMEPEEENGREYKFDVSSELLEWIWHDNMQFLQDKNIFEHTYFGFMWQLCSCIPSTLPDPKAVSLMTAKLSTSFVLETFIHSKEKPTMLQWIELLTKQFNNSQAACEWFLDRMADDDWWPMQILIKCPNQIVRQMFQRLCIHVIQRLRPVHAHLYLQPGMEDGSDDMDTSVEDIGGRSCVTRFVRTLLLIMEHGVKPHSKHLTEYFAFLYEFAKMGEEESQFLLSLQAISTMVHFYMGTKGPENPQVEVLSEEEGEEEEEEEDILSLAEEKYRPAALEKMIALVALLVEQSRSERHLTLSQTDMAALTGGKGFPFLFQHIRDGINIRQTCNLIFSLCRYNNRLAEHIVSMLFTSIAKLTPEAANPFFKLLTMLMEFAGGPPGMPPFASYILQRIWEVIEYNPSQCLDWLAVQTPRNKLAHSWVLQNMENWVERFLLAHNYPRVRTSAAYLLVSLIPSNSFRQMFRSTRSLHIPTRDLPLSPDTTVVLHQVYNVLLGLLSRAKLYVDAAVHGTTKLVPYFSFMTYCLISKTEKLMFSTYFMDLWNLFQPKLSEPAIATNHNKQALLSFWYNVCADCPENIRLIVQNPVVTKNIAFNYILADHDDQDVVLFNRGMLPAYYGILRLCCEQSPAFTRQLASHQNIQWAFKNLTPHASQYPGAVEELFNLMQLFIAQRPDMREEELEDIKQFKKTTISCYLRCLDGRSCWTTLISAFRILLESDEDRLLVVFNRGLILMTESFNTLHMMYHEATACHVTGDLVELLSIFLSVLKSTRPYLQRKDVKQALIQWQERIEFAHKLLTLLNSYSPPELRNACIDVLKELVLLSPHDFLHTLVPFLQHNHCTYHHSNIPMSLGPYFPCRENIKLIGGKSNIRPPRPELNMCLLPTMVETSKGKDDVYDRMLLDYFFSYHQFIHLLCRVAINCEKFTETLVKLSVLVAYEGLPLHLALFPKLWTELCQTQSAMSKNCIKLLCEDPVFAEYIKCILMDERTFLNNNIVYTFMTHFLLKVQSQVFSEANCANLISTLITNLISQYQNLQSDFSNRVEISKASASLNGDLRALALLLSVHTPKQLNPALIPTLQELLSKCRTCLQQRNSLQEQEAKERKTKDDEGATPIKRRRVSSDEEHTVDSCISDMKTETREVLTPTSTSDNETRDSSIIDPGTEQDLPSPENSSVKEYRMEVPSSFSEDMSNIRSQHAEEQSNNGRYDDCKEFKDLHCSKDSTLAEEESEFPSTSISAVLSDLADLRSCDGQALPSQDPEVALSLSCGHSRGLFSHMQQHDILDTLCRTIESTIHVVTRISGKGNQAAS
Method in brief: (§1)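 Labelling with Biotin-Ahx-Ub-VS (0.5 µM final, 1 h) followed a 3 h triplicate treatment of HEK293T lysate (495 µg per sample, Tris/CHAPS/IGEPAL buffer with protease inhibitors) with fragment at 200 µM or vehicle. Labelled DUBs were NeutrAvidin-enriched, digested with LysC and trypsin, and run by diaPASEF LC-MS/MS. The values, average log2 fragment/vehicle ratios by unpaired t-test, come from global-median-normalised Spectronaut label-free quantities. Proteins with ≥2 unique peptides were used.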

USP36 = target: T1, USP36 (UniProt Q9P275)
T1 sequence (whole entry): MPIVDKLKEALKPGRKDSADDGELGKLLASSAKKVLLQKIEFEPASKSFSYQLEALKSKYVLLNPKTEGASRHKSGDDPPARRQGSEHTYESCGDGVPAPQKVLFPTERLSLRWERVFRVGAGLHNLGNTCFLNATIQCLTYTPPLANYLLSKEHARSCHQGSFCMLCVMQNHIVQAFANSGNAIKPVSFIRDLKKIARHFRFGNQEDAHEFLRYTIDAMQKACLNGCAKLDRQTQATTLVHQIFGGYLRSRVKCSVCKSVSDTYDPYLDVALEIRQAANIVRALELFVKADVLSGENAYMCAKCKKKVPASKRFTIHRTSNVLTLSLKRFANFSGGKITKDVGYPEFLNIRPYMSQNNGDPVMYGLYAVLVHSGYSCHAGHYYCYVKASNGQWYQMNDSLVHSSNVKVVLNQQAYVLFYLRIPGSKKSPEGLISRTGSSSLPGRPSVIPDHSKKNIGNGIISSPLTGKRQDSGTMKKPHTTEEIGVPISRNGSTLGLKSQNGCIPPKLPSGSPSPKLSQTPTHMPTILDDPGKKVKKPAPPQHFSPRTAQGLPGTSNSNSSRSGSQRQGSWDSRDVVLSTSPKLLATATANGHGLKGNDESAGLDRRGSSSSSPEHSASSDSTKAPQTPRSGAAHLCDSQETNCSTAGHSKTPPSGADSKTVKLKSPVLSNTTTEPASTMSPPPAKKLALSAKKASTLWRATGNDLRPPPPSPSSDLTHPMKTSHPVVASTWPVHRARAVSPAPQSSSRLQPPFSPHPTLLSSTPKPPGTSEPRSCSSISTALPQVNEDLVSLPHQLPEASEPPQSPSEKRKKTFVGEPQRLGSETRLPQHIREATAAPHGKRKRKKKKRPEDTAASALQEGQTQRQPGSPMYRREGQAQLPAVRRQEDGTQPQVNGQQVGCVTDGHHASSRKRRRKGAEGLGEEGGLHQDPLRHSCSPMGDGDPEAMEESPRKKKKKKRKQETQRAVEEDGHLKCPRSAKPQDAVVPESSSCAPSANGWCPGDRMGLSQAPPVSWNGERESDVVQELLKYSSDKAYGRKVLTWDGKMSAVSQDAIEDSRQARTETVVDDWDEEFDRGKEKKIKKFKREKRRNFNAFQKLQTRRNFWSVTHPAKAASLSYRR
Method in brief: as §1

USP38 = target: T2, USP38 (UniProt Q8NB14)
T2 sequence (whole entry): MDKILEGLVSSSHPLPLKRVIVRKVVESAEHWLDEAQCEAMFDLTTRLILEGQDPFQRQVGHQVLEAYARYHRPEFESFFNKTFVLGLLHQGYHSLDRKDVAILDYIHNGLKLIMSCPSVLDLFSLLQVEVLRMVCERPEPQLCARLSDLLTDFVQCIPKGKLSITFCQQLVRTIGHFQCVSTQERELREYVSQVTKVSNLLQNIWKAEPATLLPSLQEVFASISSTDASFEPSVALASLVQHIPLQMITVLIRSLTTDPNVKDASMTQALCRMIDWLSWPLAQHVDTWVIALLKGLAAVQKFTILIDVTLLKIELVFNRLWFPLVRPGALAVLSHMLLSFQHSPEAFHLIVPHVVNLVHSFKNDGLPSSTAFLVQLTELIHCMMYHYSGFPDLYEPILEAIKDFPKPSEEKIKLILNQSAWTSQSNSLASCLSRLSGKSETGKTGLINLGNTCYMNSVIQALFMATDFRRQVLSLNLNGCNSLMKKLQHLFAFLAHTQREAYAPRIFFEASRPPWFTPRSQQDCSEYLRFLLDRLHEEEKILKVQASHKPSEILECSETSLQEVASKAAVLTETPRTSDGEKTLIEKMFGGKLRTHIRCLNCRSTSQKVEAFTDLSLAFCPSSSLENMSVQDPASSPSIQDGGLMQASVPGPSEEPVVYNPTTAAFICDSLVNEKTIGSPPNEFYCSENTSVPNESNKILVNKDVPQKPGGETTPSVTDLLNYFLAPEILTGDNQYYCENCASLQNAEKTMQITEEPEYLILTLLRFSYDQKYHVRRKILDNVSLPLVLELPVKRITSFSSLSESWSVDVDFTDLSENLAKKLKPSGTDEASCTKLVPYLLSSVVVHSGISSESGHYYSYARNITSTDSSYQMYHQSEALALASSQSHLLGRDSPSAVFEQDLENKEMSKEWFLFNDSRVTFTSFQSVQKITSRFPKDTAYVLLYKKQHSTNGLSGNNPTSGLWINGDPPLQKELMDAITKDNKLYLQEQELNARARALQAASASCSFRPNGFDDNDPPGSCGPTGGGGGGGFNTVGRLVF
Method in brief: as §1

USP39 = target: T3, USP39 (UniProt Q53GS9)
T3 sequence (whole entry): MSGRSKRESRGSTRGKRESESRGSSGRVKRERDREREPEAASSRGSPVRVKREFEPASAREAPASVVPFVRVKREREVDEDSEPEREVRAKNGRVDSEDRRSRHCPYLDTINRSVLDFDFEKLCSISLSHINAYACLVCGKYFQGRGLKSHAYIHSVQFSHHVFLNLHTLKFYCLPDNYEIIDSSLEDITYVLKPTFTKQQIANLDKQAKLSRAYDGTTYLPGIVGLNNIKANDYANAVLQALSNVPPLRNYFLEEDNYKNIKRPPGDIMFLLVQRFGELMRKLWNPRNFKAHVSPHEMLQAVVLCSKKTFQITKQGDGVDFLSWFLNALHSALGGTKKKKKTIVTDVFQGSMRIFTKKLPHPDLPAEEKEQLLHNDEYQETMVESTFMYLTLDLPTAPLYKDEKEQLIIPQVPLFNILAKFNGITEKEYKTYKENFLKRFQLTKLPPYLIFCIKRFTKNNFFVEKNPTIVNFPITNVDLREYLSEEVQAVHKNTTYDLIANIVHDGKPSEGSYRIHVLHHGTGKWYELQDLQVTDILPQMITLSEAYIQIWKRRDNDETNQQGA
Method in brief: as §1

USP4 = target: T4, USP4 (UniProt Q13107)
T4 sequence (whole entry): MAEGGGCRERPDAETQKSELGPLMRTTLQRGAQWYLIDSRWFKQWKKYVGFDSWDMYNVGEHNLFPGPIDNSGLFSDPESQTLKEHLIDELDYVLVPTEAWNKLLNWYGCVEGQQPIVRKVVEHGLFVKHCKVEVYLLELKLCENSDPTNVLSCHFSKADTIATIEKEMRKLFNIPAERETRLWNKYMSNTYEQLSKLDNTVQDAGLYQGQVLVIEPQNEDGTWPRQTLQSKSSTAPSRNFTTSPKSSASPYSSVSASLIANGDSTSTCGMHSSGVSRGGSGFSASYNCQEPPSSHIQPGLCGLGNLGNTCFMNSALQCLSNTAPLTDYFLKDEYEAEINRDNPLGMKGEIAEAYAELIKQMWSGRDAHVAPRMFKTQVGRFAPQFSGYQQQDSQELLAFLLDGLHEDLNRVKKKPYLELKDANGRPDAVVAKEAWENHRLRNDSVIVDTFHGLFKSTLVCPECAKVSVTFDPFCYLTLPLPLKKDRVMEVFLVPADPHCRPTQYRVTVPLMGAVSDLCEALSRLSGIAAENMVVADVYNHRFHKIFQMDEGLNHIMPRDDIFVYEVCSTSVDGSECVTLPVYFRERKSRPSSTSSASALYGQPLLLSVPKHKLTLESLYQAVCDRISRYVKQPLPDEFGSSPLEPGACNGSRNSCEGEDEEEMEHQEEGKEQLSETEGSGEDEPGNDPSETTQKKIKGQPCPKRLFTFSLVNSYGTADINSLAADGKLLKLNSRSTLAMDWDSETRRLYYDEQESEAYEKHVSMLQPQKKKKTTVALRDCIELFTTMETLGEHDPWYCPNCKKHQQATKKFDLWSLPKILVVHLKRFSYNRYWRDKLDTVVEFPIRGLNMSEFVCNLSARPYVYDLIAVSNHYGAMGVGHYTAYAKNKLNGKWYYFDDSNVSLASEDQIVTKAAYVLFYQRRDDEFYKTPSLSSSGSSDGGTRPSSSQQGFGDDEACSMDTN
Method in brief: as §1

Measured: log2 ratio of Biotin-Ahx-Ub-VS probe labelling

O=C(CCl)NCc1cccc(N2CCCC2=O)c1
inactive: USP34 -0.203 | USP36 -0.212 | USP38 -0.128 | USP39 -0.0958 | USP4 0.0693
